Source: ChEMBL document CHEMBL3433997, “St. Jude Leishmania screening dataset” (2016)

These molecules were tested against Hexose transporter 1 (Plasmodium falciparum) (UniProt O97467) (assay: ST_JUDE_LEISH: Cytotoxicity at 2uM final concentration against transgenic Leishmania Mexicana promastigotes LmPfHT that are glucose transport deficient and complemented with the Plasmodium falciparum hexose transporter. Activity is measured by DNA content using SYBR green in vitro).
Format: functional

| SMILES | inhibition [%] |
| --- | --- |
| Cc1cc(O)c(-c2ccc(Oc3ccc(F)cc3)cc2)c(C)n1 | -0.19 |
| CCCc1cc(N2CCC(N3CCCC3)CC2)nc(Nc2ccc(OC)cc2)n1 | 2.18 |
| NC1=NC(Cc2ccccc2)(c2ccncc2)C(=O)N1CCCc1ccccc1 (stereo not given) | 3.32 |
| O=C(CC(=O)Nc1cc(Cl)cc(Cl)c1)Nc1cc(Cl)cc(Cl)c1 | -3.47 |
| CN1CCN(CCCSc2ccc3c(c2)ncn3-c2cc(OCc3ccccc3C(F)(F)F)c(C(N)=O)s2)CC1 | 11.1 |
| CSc1ccc(NC(=O)Nc2cc(C)nc3ccccc23)cc1 | 10.8 |
| Cc1cccc(CNc2nc(C)cc(N[C@@H](CC(C)C)C(=O)NCCOc3ccccc3)n2)c1 | 5.38 |
| CN(CCCc1c[nH]c2ccccc12)CC1CCN(C(=O)/C=C/c2ccc(Cl)c(Cl)c2)CC1 | -1.25 |
| CN(C(=O)c1ccc(Br)cc1)c1ccccc1[N+](=O)[O-] | -1.07 |
| N=C(N)c1ccc(C(=O)Nc2cccc(C(=N)N)c2)cc1 | 0.84 |
| c1ccc2c(c1)ncc1c3ccccc3[nH]c21 | 7.76 |
| CCSc1ccccc1CON1C(=N)N=C(N)NC1(C)C | 19.1 |
| Cc1cccc2nc(-c3ccc(-c4ccc(CN5CCC(N)C5)cc4)s3)[nH]c12 (stereo not given) | 0.94 |
| CCCCCCCC1CCN(C[C@H](O)c2ccnc3ccc(OC)cc23)CC1 | 0.96 |
| Cc1cc(NC(=O)c2cc(Br)ccc2Cl)n(-c2nc(C)c(C)c(=O)[nH]2)n1 | -1.98 |
| O=S(=O)(c1csc2ccccc12)N(CCC(O)(C(F)(F)F)C(F)(F)F)Cc1cccc(O)c1 | -2.19 |
| CC(C)N1CCC(N(Cc2ccc(-c3ccc(C(F)(F)F)cc3)cc2)C(=O)CCCn2c(CCc3cccc(F)c3F)nc(=O)c3ccccc32)CC1 | 3.92 |
| Cc1noc(=O)c2ccc(NC(=O)C(O)(CSc3ccccc3)CC(C)C)cc12 (stereo not given) | 4.78 |
| COc1ccccc1-c1ccc(C(=O)NCC2CCCN(Cc3cccc(C(F)(F)F)c3)C2)s1 (stereo not given) | 8.99 |
| CC(C)(Cc1ccc(Cl)cc1)NCCCCCCNCCc1ccc(O)c(O)c1 | -2.96 |

| SMILES | inhibition [%] |
| --- | --- |
| CN(C)S(=O)(=O)n1ccc2c3c(N)nc(N)nc3ccc21 | 46.3 |
| COc1cccc(-c2ccc3c(-c4ccc(F)cc4)cnc(N)c3c2)c1 | 4.32 |
| COc1cc2nc(N3CCC(CNCc4ccc(-c5ccc(C(F)(F)F)cc5)cc4)CC3)nc(N)c2cc1OC | 107 |
| COc1cc(C(=O)NC2CCN(Cc3ccccc3)CC2)ccc1-c1nc2cc(Cl)c(C)cc2[nH]1 | 9.26 |
| Cc1ccc(NC(=O)c2ccc(NCCCN3CC(C)CC(C)C3)c([N+](=O)[O-])c2)cc1F (stereo not given) | 5.06 |
| CCCCCC(C)N/C(=N/c1ccccc1Br)Nc1ccc(C#N)cc1O (stereo not given) | 1.33 |
| CC(C)(C)c1cc(NC(=O)c2ccc(Cl)c([N+](=O)[O-])c2)cc(C(C)(C)C)c1 | 6.88 |
| Nc1cc(/C=C/c2ccc([N+](=O)[O-])o2)nc2ccccc12 | 104 |
| COc1ccc2nccc(NCC3(O)CCN(CC(O)c4ccc5c(c4)NC(=O)CS5)CC3)c2n1 (stereo not given) | 2.49 |
| COc1ccc(CNC2CCN(C)CC2)cc1-c1ccc(S(=O)(=O)NCC2CCCO2)s1 (stereo not given) | 4.98 |
| CCOC(=O)COc1cccc(CNc2ccc3nc(N)nc(N)c3c2)c1 | 1.84 |
| CCCC(C)Nc1nc(C)cc(N[C@@H](CC(C)C)C(=O)NCCOc2ccccc2)n1 (stereo not given in full) | 17 |
| O=C(Nc1ccc(Oc2ccccc2)cc1)N[C@H]1CCN(Cc2ccc(OCCCN3CCCCC3)cc2)C1 | -1.17 |
| O=C(Nc1ccc(N2CCCN(Cc3cccc(F)c3)CC2)cc1)c1ccccc1 | -0.73 |
| CC(O)C1CCCCN1C(=O)c1cccc(-c2ccc(-c3nc4cc(C(F)(F)F)ccc4[nH]3)cc2)c1 (stereo not given) | 0.3 |
| Cc1ccc(S(=O)(=O)Nc2ccc(Nc3nccc(Nc4cccc5[nH]ncc45)n3)cc2)cc1 | 2.62 |
| Cc1cccc(-c2ccc(NC(=O)Nc3ccc4nccc(N5CCN(C)CC5)c4c3)cc2C)n1 | 5.32 |
| COc1ccc(Cn2c(Nc3cccc(C(F)(F)F)c3)nc3cc(C(=O)NCCCN(C)C)ccc32)cc1Cl | 0.55 |
| O=c1cc(NCCCNC(c2ccccc2)c2ccc(Cl)c(Cl)c2)[nH]c2ccccc12 (stereo not given) | -1.47 |
| CCOc1cc(C(=O)NC2CC(C)(C)NC(C)(C)C2)ccc1-c1cc2cc(Cl)c(Cl)cc2[nH]1 | -1.26 |
